The full list was thinned out, with hits kept by preference.
Pf Dd2 inh: blocks in vitro growth of P. falciparum Dd2; AID 1347417; 120,000 compounds, 4.3% hits; P. falciparum Dd2 growth, SYBR Green, 72 h; Potency, µM (series often up to 28.9 µM), without a hit: at the top dose activity, negative = inhibition, hits mostly inhibitors; active means well fitted inhibition curve with a large enough effect;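 further: plate controls were DMSO vehicle for no effect and reference drug for full effect; nearly all actives have a fitted effect of over 65% in size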
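Readout: SYBR Green fluorescence, 485 nm excitation, 535 nm emission, after ~16 h lysis at 37C. Before that, Dd2-infected red cells (2.5% hematocrit) grew 72 h with compound, 29 uM top final concentration.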
* marks the source's active call; other numbers are inactive results; i = inactive; [ ] = remark or other dose. Potency means the concentration at half of the fitted maximal effect.

SMILES | Pf Dd2 inh
CN(C)c1ccc(CN2CCC[C@H]2c2nc(-c3ccnc(N4CCC(C(N)=O)CC4)c3)no2)cc1 | i
COc1ccc(-c2nn(-c3ccccc3C)cc2CN2CCCN(C)CC2)cc1F | 7.9µM*
Cc1ccc(C(=O)N2CCC[C@H]2c2nc(-c3ccccc3Cl)no2)cc1 | 18%
COc1ccc2nc([C@H]3CCN(Cc4ccc(C(=O)O)cc4)C3)[nH]c2c1 | -15%[44.1 µM]
Cc1ccc(CNC(=O)CCCCn2c(=O)c3ccccc3n(Cc3ccc(C)cc3)c2=O)cc1 | i
COc1ccccc1CN1CC[C@H](c2nc3ccc(C(F)(F)F)cc3[nH]2)C1 | 8.9µM*
CCOc1ccccc1C1NC(=O)N(CC(=O)Nc2cccc(C(C)C)c2)C2=C1C(=O)OC2 (stereo not drawn) | i
Cc1ncc(CN2CCC3(CC2)CCN(Cc2ccoc2)CC3CO)n1C (stereo not drawn) | 8%
CN(Cc1ccc(N2CCNC2=O)cc1)CC1CCCN(CCc2ccc(F)cc2)C1 (stereo not drawn) | 13µM*
COC[C@@H]1CN(Cc2c(C)noc2C)C[C@H]1C(=O)NC1CC1 | -2%
COc1ccc(-c2cc(C(F)(F)F)nc(SCC(=O)N3CCCCC3C)n2)cc1OC (stereo not drawn) | 92%
CCOC(=O)C1CCCN(C(=O)CC(c2cccc([N+](=O)[O-])c2)c2c[nH]c3c(CC)cccc23)C1 (stereo not drawn) | 13µM*
C[C@@H]1CN(C(=O)Cc2ccc3c(c2)OCO3)C[C@]1(C)O | 0%
COCCN1CCC2(CCC1=O)CN(CCC(=O)N1CCCC1)CCN2C (stereo not drawn) | -2%
C[C@]1(CO)C2CC[C@@H](O)[C@@H](CC(=O)N3CCCC3)[C@]2(C)CC[C@H]1OC(=O)Nc1cccc(F)c1 (stereo partly drawn) | -6%
CCOc1ccc(CN2C(=O)C3(CCOCC3)CC2c2nnnn2C(C)(C)C)cc1 (stereo not drawn) | -15%
OCCOCCn1cnc(-c2ccccc2)c1-c1ccccc1Cn1cccn1 | -11%
CC(=O)N[C@@H]1CN(Cc2ccc(F)c(Br)c2)C[C@H]1CO | -26%
CC(C)c1ccc(-c2noc(SCC(=O)N3CCN(c4ccc(F)cc4)CC3)n2)cc1 | 0.45µM*
Cc1noc(C)c1S(=O)(=O)N1CCC(C(=O)Nc2ccc(Br)cc2)CC1 | -12%
CCOC(=O)CNC(c1ccccc1)c1cc(Br)ccc1NC(=O)c1ccc(Cl)cc1 (stereo not drawn) | 4µM*
O=C(CCn1ccn2nc3c(c2c1=O)CCCC3)NCc1cccs1 | -26%
CCCc1nc(C(=O)N2CCCCC2C(=O)OCC)cs1 (stereo not drawn) | 1%
Cc1cc(F)cc(CN2CCc3nc(C(=O)Nc4ccccc4)oc3CC2)c1 | -25%[44.1 µM]
COc1ccc2[nH]c(=O)c(CCC(=O)N(C)CCc3ccccc3)cc2c1 | -21%
SMILES | Pf Dd2 inh
CCc1nc2c(c(-c3ccc(OC)cc3)n1)CN([S+](=O)([O-])c1cccc(OC)c1)CC2 | -24%
COCCc1noc([C@@H]2CN(C3CCCC3)C[C@H]2CO)n1 | 11%
CCOC(=O)CSc1nc2c([nH]c3ccccc32)c(=O)n1-c1ccc(OC)cc1 | -3%
CCCN(CCC)C(=O)C1CCCN(c2ncnc3onc(-c4ccc(F)cc4)c23)C1 (stereo not drawn) | -9%
COc1cc(C(=O)N2CCc3c([nH]c4ccccc34)C2c2ccc(F)cc2)cc(OC)c1OC (stereo not drawn) | 4.5µM*
CCOC(=O)C1=CN(CC(=O)Nc2c(C)cccc2C)S(=O)(=O)N=C1C | 17%
CCOc1ccc(-n2c(=O)c3c4c(sc3n(Cc3cc(=O)n5cc(Cl)ccc5n3)c2=O)CCC4)cc1 | 1%
Cc1ccc(CN2CCCC23Cc2ccccc2CNC3=O)cc1 (stereo not drawn) | 10µM*
O=C(c1ccccc1F)N1CCC2(CC1)C(=NC1CCCC1)NC(=O)N2c1cccnc1 | 14%
O=C(NCc1ccc(F)cc1)[C@@H]1C[C@@H](c2ccc(F)cc2)N([S+](=O)([O-])c2cccnc2)C1 | i
CC1Cc2cc(S(=O)(=O)NCc3ccccc3)ccc2N1C(=O)C1CCC1 (stereo not drawn) | 3.5µM*
O=C(c1ccccn1)N1CC[C@H]2COC(=O)N2c2cc(F)ccc2C1 | 5%[44.1 µM]
COc1cccc(CN2C(=O)OC3(CCN(C(=O)Cc4cccc(F)c4)CC3)C2(C)c2cccnc2)c1 (stereo not drawn) | i
CC(=O)Nc1ccc(CN2CCCC3(Cc4ccccc4CNC3=O)C2)cc1 (stereo not drawn) | -16%
O=C(N1CC(Oc2cccc(-c3nc(-c4ccccc4)no3)c2)C1)C1(c2ccccc2)CC1 | i[5.79 µM]
O=C(NCc1ccc(F)cc1)C1CN(Cc2ccccc2)C(=O)N1 (stereo not drawn) | -8%[44.1 µM]
CCOC(=O)c1ccc(NC(=O)c2cn(-c3ccccc3)nc2-c2ccc(C)cc2)cc1 | 4%
CCOC(=O)c1cnc2c(C)c(Cl)ccc2c1NCCc1ccc(OC)c(OC)c1 | i
Cc1ccc(-c2nc3ccccn3c2Nc2ccc3c(c2)OCO3)cc1 | 41%[0.594 µM]
COC(=O)CO[C@@H]1CO[C@H]2[C@@H]1OC[C@@H]2NC(=O)Nc1cccc(C(F)(F)F)c1 | -13%[44.1 µM]
O=[S+]1([O-])NC2(CCCN(Cc3cncs3)C2)CNc2ccccc21 (stereo not drawn) | 39%
CCN1CCC(N(Cc2ccc(F)cc2)C(=O)Nc2cccc(C(F)(F)F)c2)CC1 | 13µM*
Cc1cccc(OC[C@H]2C[C@@H](N)[C@H](O)[C@@H]2O)n1 | -13%[44.1 µM]
Cc1ccc(-c2cccc(CN3CCN(c4ccc(Cl)nn4)C(=O)C3)c2)c(C)c1 | -21%
O=C1CO[C@H]2CCN(CCCc3ccccc3)CC[C@@H]2N1Cc1ccccc1 | 4µM*
SMILES | Pf Dd2 inh
Cc1cc(C(=O)N[C@@H]2CCC[C@@H](C(=O)N(C)Cc3cccnc3)CC(=O)N(C)C2)c(C(F)(F)F)o1 | -17%
Cc1ccc2c(c1)N(CC(=O)N1C[C@@H](C)[C@](O)(C3CCC3)C1)C(=O)CO2 | -15%
COc1cccc(OC)c1-c1c(-c2ccccc2)ncn1CCCSC | 10µM*
COc1ccc(CNC(=O)[C@@H]2Cc3cn(CC4CC4)c4cccc(c34)[C@H](CC(C)C)N2)cc1 | i
COc1ccc(C(=O)Nc2cccc(-c3nnc4n3CCCC4)c2)cc1OC | 5µM*
Cc1cnc(NC(=O)c2ccc3c(c2)OCCN(C2CCC2)C3)s1 | i
Cc1ccc(NC(=O)c2c(NC(=O)Cc3ccccc3)sc3c2CCC3)cc1 | 32%
Cc1ccc(C(=O)NC2CCN(c3ccc(F)cc3)C2=O)s1 (stereo not drawn) | -18%
C=CCOC(=O)C1=C(C)N=C2SC=C(CC(=O)NCc3ccco3)N2C1c1cccc(C)c1 (stereo not drawn) | -3%
NC(=O)Cn1ccc2cc(OCC3CCN(C(=O)CCc4ccccc4)CC3)cnc21 | -22%[44.1 µM]
CCn1cc(S(=O)(=O)c2ccc(C)cc2C)c(=O)c2cc(F)c(N3CCCC3)cc21 | 11µM*
